proKLK7 act – activators of human kallikrein-7 zymogen | P49862 | activation, % at 7 µM | AID 652039 | 370,000 compounds, 0.9% hits | purified proKLK7, EDANS-DABCYL substrate fluorescence; 100% is mature enzyme control, 0% vehicle;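 active means activation above the mean of all tested compounds plus 3 SD, computed per campaign excluding outliers beyond control limits, cut at about 13% in these data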
PG9 Ab binder – binds the HIV-1 gp120 antibody PG9; 360,000 compounds, 0.43% hits; inhibition, % at 6.7 µM; TR-FRET gp120-PG9 antibody binding; in the data active means inhibition above about 8.5%
PP1 inh – counter-screen for PP5 inhibitors: inhibitors of human PP1-alpha | 320,000 compounds, 0.9% hits | purified PP1alpha, OMFP fluorescence | AID 2235 | inhibition, % at 6.7 µM | P62136;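 active means inhibition above the mean inhibition of all tested compounds plus 3 SD, computed separately for each screening campaign, cut at about 15% in these data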
NR1D1 modulator – Rev-erb alpha (human) modulation. AID 1259318. activity, % at 10 µM. 370,000 compounds, 0.79% hits. Rev-erbα–FITC-DNA binding, fluorescence polarization, 90 min;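 active means activity above about 14%, limit read from the data; passing the limit was not always enough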;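 further: 0% = DMSO wells with 35 nM protein and 100% = DMSO wells with 750 nM protein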
GASC-1 inh – human JMJD2C demethylase inhibition. AID 2099. Q9H3R0. GST-JMJD2C(1-420) H3K9me3 demethylation, DELFIA europium. inhibition, % at 2.35 µM. 330,000 compounds, 0.069% hits;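 active means more than half of a compound's replicate wells show inhibition beyond 50%, single wells judged on their own value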;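 further: signal counts dimethyl H3K9 product captured on neutravidin plate; 0% = median of DMSO wells and 100% = 0.3 times that DMSO median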
Target sequence (Q9H3R0 1-420 limits assumed): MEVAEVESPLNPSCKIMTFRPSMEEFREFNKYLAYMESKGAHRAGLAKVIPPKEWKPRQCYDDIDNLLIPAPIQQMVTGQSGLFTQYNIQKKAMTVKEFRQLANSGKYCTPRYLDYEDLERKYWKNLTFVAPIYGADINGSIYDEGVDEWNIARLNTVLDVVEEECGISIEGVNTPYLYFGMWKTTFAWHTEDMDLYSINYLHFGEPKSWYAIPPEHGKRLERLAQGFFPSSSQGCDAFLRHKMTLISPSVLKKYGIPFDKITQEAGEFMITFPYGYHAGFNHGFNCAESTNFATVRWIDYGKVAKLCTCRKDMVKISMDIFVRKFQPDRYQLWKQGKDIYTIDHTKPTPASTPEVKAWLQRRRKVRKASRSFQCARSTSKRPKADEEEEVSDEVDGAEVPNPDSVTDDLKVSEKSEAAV
PP5 primary – inhibitors of human protein phosphatase 5 (PP5); purified PP5c, OMFP substrate fluorescence; inhibition, % at 6.7 µM; 320,000 compounds, 0.18% hits; AID 1987;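 active means inhibition above the campaign's mean inhibition across all tested compounds plus 3 SD, cut at about 9.5% in these data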;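 further: 0% = DMSO only and 100% = 100 µM cantharidin control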
PP1 inh confirm – confirmation of human PP1 phosphatase inhibitors; shares compounds with PP1 inh; purified PP1alpha, OMFP substrate fluorescence; inhibition, % at 6.7 µM; 1,900 compounds, 52% hits;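 active means mean PP1 inhibition above a set limit taken from the earlier primary screen, cut at about 15% in these data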
PP5 inh counter – counter-screen for PP1 inhibitors: human PP5 phosphatase inhibition | shares compounds with PP1 inh | purified PP5c, OMFP fluorescence | inhibition, % at 6.7 µM | 1,900 compounds, 4% hits;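 active means mean PP5 inhibition over triplicate wells above about 9.5% taken from the earlier PP1 screen, limit read from the data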
* = called active by the depositor. Compounds with a hit are over-represented: about 2.8% of the library has one in this group of screens.

What do the screens show for `Cn1c(CNC(=O)C2CCCCC2)cc2ccccc21`?
proKLK7 act: 0; PG9 Ab binder: 1; PP1 inh: -4; NR1D1 modulator: 0; GASC-1 inh: 2; PP5 primary: 1

Results for c1ccc(Cn2nnc(CNc3ccccc3)c2-c2c(CNc3ccccc3)nnn2Cc2ccccc2)cc1 ?
PP1 inh: 23*; GASC-1 inh: -2; PP5 primary: 4; PP1 inh confirm: 4; PP5 inh counter: 1

Results for CN(C(=O)c1ccccn1)c1nnc(-c2cnccn2)s1 ?
proKLK7 act: 9; PG9 Ab binder: 0; PP1 inh: -2; NR1D1 modulator: 4; GASC-1 inh: 2; PP5 primary: 2

How did O=C(O)c1cc(-c2cc3ccccc3o2)nn1-c1ccccc1 do in these assays?
proKLK7 act: -1; PG9 Ab binder: -1; PP1 inh: 45*; NR1D1 modulator: -3; GASC-1 inh: -7; PP5 primary: 2; PP1 inh confirm: 45*; PP5 inh counter: -2

Results for COCCn1c(=NC(=O)c2cccs2)sc2cc(NC(C)=O)ccc21 ?
proKLK7 act: 1; PG9 Ab binder: -1; PP1 inh: 19*; NR1D1 modulator: 7; GASC-1 inh: -6; PP5 primary: -2; PP1 inh confirm: -1; PP5 inh counter: -3

Results for CC1(O)C(=O)C=C2C=C(c3ccsc3)OC=C2C1=O (stereo not drawn) ?
PP1 inh: 18*; GASC-1 inh: 8; PP5 primary: 0; PP1 inh confirm: 7; PP5 inh counter: 0

What do the screens show for `COC(=O)c1c(NC(=O)C2(C)Cc3ccccc3C(=O)O2)sc2c1CCCC2` (stereo not drawn)?
proKLK7 act: -27; PG9 Ab binder: 0; PP1 inh: -4; NR1D1 modulator: 5; GASC-1 inh: -5; PP5 primary: 1

Results for NC(=O)c1ncn([C@@H]2O[C@H](C(=O)N[C@H](Cc3ccccc3)C(=O)O)[C@@H](O)[C@H]2O)n1 ?
proKLK7 act: 0; PG9 Ab binder: -2; NR1D1 modulator: 6

What do the screens show for `CCc1nnc(NC(=O)c2sc3nc4c(cc3c2N)CCCCCC4)s1`?
proKLK7 act: -19; PG9 Ab binder: 0; PP1 inh: 22*; NR1D1 modulator: 3; GASC-1 inh: 18; PP5 primary: 2; PP1 inh confirm: 29*; PP5 inh counter: -5

Results for CC(C)OP(=O)(O)C(C)NC(=O)OCc1ccccc1 (stereo not drawn) ?
proKLK7 act: 0; NR1D1 modulator: 4

How did Cc1ccc(NC(=O)CSc2nc(O)cc(=O)n2-c2ccc(C)cc2)cc1 do in these assays?
proKLK7 act: 0; PG9 Ab binder: 0; PP1 inh: 25*; NR1D1 modulator: -1; GASC-1 inh: -109; PP5 primary: 0; PP1 inh confirm: 1; PP5 inh counter: -1

What do the screens show for `Cc1ccc(-c2cc(C(=O)N/N=C/c3ccco3)[nH]n2)cc1`?
proKLK7 act: 0; PG9 Ab binder: 0; PP1 inh: -56; NR1D1 modulator: -3; GASC-1 inh: 4; PP5 primary: -7; PP1 inh confirm: -5; PP5 inh counter: -5

What do the screens show for `O=C(COC(=O)c1cccc(-n2cnnn2)c1)c1ccc(F)cc1`?
proKLK7 act: 0; PG9 Ab binder: -1; PP1 inh: -7; NR1D1 modulator: -3; GASC-1 inh: 0; PP5 primary: -2

What do the screens show for `CCOc1ccc(C(Nc2cccnc2)c2cc(Cl)c3cccnc3c2O)cc1` (stereo not drawn)?
proKLK7 act: 0; PG9 Ab binder: -1; PP1 inh: 19*; NR1D1 modulator: -15; GASC-1 inh: 1; PP5 primary: 1; PP1 inh confirm: 21*; PP5 inh counter: -2

What do the screens show for `CC(C)C[C@H](NC1(C(=O)NC2CCCCC2)CCN(C)CC1)C(=O)NCC(c1ccccc1)c1ccccc1`?
NR1D1 modulator: -5

How did Cc1nnc(SCC(=O)Nc2cccc(S(=O)(=O)NC3=NCCCCC3)c2)n1Cc1ccccc1 do in these assays?
proKLK7 act: 1; PG9 Ab binder: 1; PP1 inh: 2; NR1D1 modulator: 1; GASC-1 inh: 10; PP5 primary: -3

What do the screens show for `CC1CCCCN1S(=O)(=O)c1ccc(C(=O)Nc2nnc(C3CC3)o2)cc1` (stereo not drawn)?
proKLK7 act: 1; PG9 Ab binder: 0; PP1 inh: 20*; NR1D1 modulator: -4; GASC-1 inh: -2; PP5 primary: 2; PP1 inh confirm: 12; PP5 inh counter: -2

Results for COc1cn(-c2ccccc2)nc1C(=O)OCC(=O)Nc1ccc(C)c(C)c1 ?
proKLK7 act: 0; PG9 Ab binder: 4; PP1 inh: 3; NR1D1 modulator: -12; GASC-1 inh: -14; PP5 primary: -1

What do the screens show for `COc1cccc(/C=N/Nc2ncnc(Cl)c2N)c1O`?
proKLK7 act: -1; PG9 Ab binder: -8; PP1 inh: 26*; NR1D1 modulator: -1; GASC-1 inh: 14; PP5 primary: -1; PP1 inh confirm: 32*; PP5 inh counter: -2

What do the screens show for `c1ccc(SCc2cn3cccnc3n2)nc1`?
proKLK7 act: -3; PG9 Ab binder: -1; PP1 inh: -1; GASC-1 inh: 10; PP5 primary: -1

What do the screens show for `Cc1cc(NCCCn2ccnc2)n2ncc(-c3ccc(Cl)cc3)c2n1`?
proKLK7 act: -15; PG9 Ab binder: 1; PP1 inh: 12; NR1D1 modulator: 1; GASC-1 inh: 5; PP5 primary: 2

How did CC(C)c1ccc2oc(=O)cc(CN3CCCCC3)c2c1 do in these assays?
proKLK7 act: 0; PG9 Ab binder: -2; PP1 inh: -8; NR1D1 modulator: 11; GASC-1 inh: -27; PP5 primary: -7

What do the screens show for `COc1ccc(C2Nc3ccccc3C(=O)N2Cc2ccccc2)cc1COc1ccccn1` (stereo not drawn)?
proKLK7 act: 1; PG9 Ab binder: -1; PP1 inh: 5; NR1D1 modulator: -1; GASC-1 inh: -8; PP5 primary: 0

What do the screens show for `Fc1ccc(Br)cc1C1C=C(c2ccc(Br)cc2)Nc2ncnn21` (stereo not drawn)?
proKLK7 act: 11; PG9 Ab binder: -4; PP1 inh: 4; NR1D1 modulator: 10; GASC-1 inh: inconclusive; PP5 primary: -1

What do the screens show for `O=C(COC(=O)/C=C/c1ccccc1F)Nc1nnc(-c2ccccc2)o1`?
proKLK7 act: 1; PG9 Ab binder: -1; PP1 inh: 21*; NR1D1 modulator: 2; GASC-1 inh: -1; PP5 primary: -3; PP1 inh confirm: 22*; PP5 inh counter: -1

Screening results as filed in PubChem.
